In the supplement of paper PMC6089552:
Screen size: about 3,200 compounds; about 300 (9.4%) showed activity. Many of the other results were omitted from the sample, so actives are more common in it than they were.

System: A673/TR/shEF
Assay: cell viability (LOESS-normalised, relative to median of negative controls) (log2 ratio); higher = more viable cells (less compound effect), active = hit call of the paper (over 3 MAD below the median)
Settings: treatment time: 72 h
How it was run: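 A673/TR/shEF Ewing sarcoma cells were plated at 1,500 per well in 384-well plates and cultured with or without doxycycline, added 24 h before compounds, to induce EWS-FLI1 shRNA knockdown. Library compounds at two or more concentrations, alongside DMSO controls, were applied for three days. Cell viability was measured by CellTiter-Glo luminescence on an Envision reader. Readings were LOESS-corrected per plate, divided by the median of negative controls and log2-transformed, and hits were wells lying at least three median absolute deviations from the median of all screened wells.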

[1] = 0.25 µM, library screen: screen1, EWS-FLI1 expression: high (no doxycycline)
[2] = 0.25 µM, library screen: screen1, EWS-FLI1 expression: low (doxycycline-induced shRNA knockdown)
[3] = 2.5 µM, library screen: screen1, EWS-FLI1 expression: high (no doxycycline)
[4] = 2.5 µM, library screen: screen1, EWS-FLI1 expression: low (doxycycline-induced shRNA knockdown)
[5] = 0.25 µM, library screen: screen2, EWS-FLI1 expression: high (no doxycycline)
[6] = 0.25 µM, library screen: screen2, EWS-FLI1 expression: low (doxycycline-induced shRNA knockdown)
[7] = 2.5 µM, library screen: screen2, EWS-FLI1 expression: high (no doxycycline)
[8] = 2.5 µM, library screen: screen2, EWS-FLI1 expression: low (doxycycline-induced shRNA knockdown)
[9] = 0.103 µM, library screen: screen3, EWS-FLI1 expression: high (no doxycycline)
[10] = 0.103 µM, library screen: screen3, EWS-FLI1 expression: low (doxycycline-induced shRNA knockdown)
[11] = 0.308 µM, library screen: screen3, EWS-FLI1 expression: high (no doxycycline)
[12] = 0.308 µM, library screen: screen3, EWS-FLI1 expression: low (doxycycline-induced shRNA knockdown)
[13] = 0.926 µM, library screen: screen3, EWS-FLI1 expression: high (no doxycycline)
[14] = 0.926 µM, library screen: screen3, EWS-FLI1 expression: low (doxycycline-induced shRNA knockdown)
[15] = 2.8 µM, library screen: screen3, EWS-FLI1 expression: high (no doxycycline)
[16] = 2.8 µM, library screen: screen3, EWS-FLI1 expression: low (doxycycline-induced shRNA knockdown)
[17] = 8.3 µM, library screen: screen3, EWS-FLI1 expression: high (no doxycycline)
[18] = 8.3 µM, library screen: screen3, EWS-FLI1 expression: low (doxycycline-induced shRNA knockdown)
[19] = 25 µM, library screen: screen3, EWS-FLI1 expression: high (no doxycycline)
[20] = 25 µM, library screen: screen3, EWS-FLI1 expression: low (doxycycline-induced shRNA knockdown)
[21] = 0.025 µM, library screen: screen1, EWS-FLI1 expression: high (no doxycycline)
[22] = 0.025 µM, library screen: screen1, EWS-FLI1 expression: low (doxycycline-induced shRNA knockdown)
[23] = 25 µM, library screen: screen1, EWS-FLI1 expression: high (no doxycycline)
[24] = 25 µM, library screen: screen1, EWS-FLI1 expression: low (doxycycline-induced shRNA knockdown)

Measured: cell viability (log2)

O=C(O)CSc1nnc(COc2ccccc2)n1-c1ccc(Cl)cc1
inactive: [1] 0.0719 | [2] -0.0199 | [3] 0.0305 | [4] 0.0659

CC1(C)C=CC(=O)[C@@]2(C)C1CC(=O)[C@]1(C)C2CC[C@@]2(C)[C@H](c3ccoc3)OC(=O)C3OC321 (some centres undefined)
inactive: [1] 0.0164 | [2] 0.0615 | [3] 0.135 | [4] 0.0703

C=C(O)CCC/C=C\C[C@@H]1[C@@H](/C=C/[C@H](O)C2Cc3ccccc3C2)[C@@H](F)C[C@@H]1O
inactive: [5] 0.175 | [6] 0.154 | [7] 0.111 | [8] 0.184

Cc1ccc2c(c1)C(N1CCN(C)CC1)=Nc1cccnc1N2
inactive: [5] 0.144 | [6] 0.13 | [7] 0.0813 | [8] 0.0355

CC1(C)C=Cc2cc3ccc(=O)oc3cc2O1
inactive: [1] 0.0334 | [2] 0.0455 | [3] 0.0429 | [4] 0.132

Cc1ccc(C(=O)NCc2ccc3c(c2)OCO3)cc1
inactive: [1] 0.0742 | [2] -0.0061 | [3] 0.0676 | [4] 0.0498

COc1ccccc1/C=C1\SC(=S)N(C2CCS(=O)(=O)C2)C1=O (centres undefined)
inactive: [1] 0.0633 | [2] 0.0907 | [3] 0.0733 | [4] 0.0539

COc1ccc(OC)c(CN2CCN(Cc3cccnc3)CC2)c1
inactive: [1] 0.114 | [2] 0.038 | [3] 0.0976 | [4] -0.0472

N/C(=N/c1nc2ccccc2o1)NC(=O)Nc1ccccc1
inactive: [1] 0.05 | [2] 0.11 | [3] 0.0784 | [4] 0.171

NCC1COc2ccccc2O1 (centres undefined)
inactive: [1] 0.104 | [2] -0.0116 | [3] 0.0686 | [4] 0.0513

COc1cccc(C=CC(=O)O)c1C(C)C
inactive: [1] 0.0613 | [2] 0.0863 | [3] 0.0736 | [4] 0.0985

CCC(=O)OC1[C@@H]2CC3=C4CC(=O)O[C@@H](c5ccoc5)[C@]4(C)CCC3[C@@](C)(C2=O)[C@@H](CC(=O)OC)C1(C)C (some centres undefined)
inactive: [1] 0.0873 | [2] -0.00184 | [3] 0.0649 | [4] 0.122

NCCC(=O)N[C@@H](Cc1cnc[nH]1)C(=O)O
inactive: [1] 0.026 | [2] 0.0201 | [3] 0.0679 | [4] 0.084

CC(C)c1c(C(=O)Nc2ccccc2)c(-c2ccccc2)c(-c2ccc(F)cc2)n1CC[C@@H](O)C[C@@H](O)CC(=O)O
inactive: [1] 0.091 | [2] 0.0242 | [3] 0.147 | [4] -0.0132

O=C(O)C[C@H](O)C[C@H](O)/C=C/c1c(C2CC2)nc2ccccc2c1-c1ccc(F)cc1
active: [13] -0.533 | [14] -0.345 | [15] -1.53 | [16] -0.986 | [17] -2.09 | [18] -1.25 | [19] -3.51 | [20] -3.56
inactive: [9] 0.0626 | [10] -0.0656 | [11] -0.114 | [12] -0.0155

CC(C)n1c(/C=C/C(O)CC(O)CC(=O)O)c(-c2ccc(F)cc2)c2ccccc21 (centres undefined)
active: [17] -0.668 | [18] -0.538 | [19] -2.7 | [20] -1.87
inactive: [9] 0.107 | [10] 0.0332 | [11] 0.201 | [12] 0.108 | [13] 0.169 | [14] 0.0801 | [15] 0.0218 | [16] -0.0661

O=C1O[C@H]([C@@H](O)CO)C([O-])=C1[O-].[Ca+2]
inactive: [1] 0.0808 | [2] 0.0736 | [3] 0.131 | [4] 0.127

CC1=C(C(=O)Nc2ccccc2Cl)C(c2ccccc2Cl)NC(=S)N1 (centres undefined)
inactive: [1] 0.0969 | [2] 0.0233 | [3] 0.106 | [4] 0.0823

CCc1c(C)c(C#N)c2nc3ccccc3n2c1-n1ccnc1C
inactive: [1] 0.109 | [2] 0.0379 | [3] 0.104 | [4] 0.136

CC(=O)Oc1ccc2c(c1)CC[C@@H]1[C@@H]2CC[C@]2(C)[C@@H](O)CC[C@@H]12
inactive: [1] 0.103 | [2] -0.00729 | [3] 0.0771 | [4] 0.0723

COc1c(O)cc(O)c2c(=O)c(-c3ccc(O)cc3)coc12
inactive: [1] 0.0728 | [2] 0.0747 | [3] 0.145 | [4] 0.165

COc1c/c(=C2\C=c3ccccc3=N2)[nH]/c1=C\c1[nH]c(C)cc1C
inactive: [9] -0.00852 | [10] -0.0389
active: [11] -0.218 | [12] -0.107 | [13] -0.709 | [14] -0.236 | [15] -2.64 | [16] -1.14 | [17] -3.15 | [18] -1.55 | [19] -4.31 | [20] -2.5

COc1nc(N/N=C/c2ccccc2F)nc(N2CCCCC2)n1
inactive: [1] 0.0265 | [2] 0.00454 | [3] 0.104 | [4] -0.0151

NC(Cc1ccc(F)cc1)C(=O)O (centres undefined)
inactive: 0.025 µM, library screen: screen2, EWS-FLI1 expression: high (no doxycycline) 0.118 | 0.025 µM, library screen: screen2, EWS-FLI1 expression: low (doxycycline-induced shRNA knockdown) 0.0851 | [1] 0.119 | [2] 0.172 | [5] 0.158 | [6] 0.0689 | [3] 0.144 | [4] 0.0179 | [7] 0.2 | [8] 0.0773 | 25 µM, library screen: screen2, EWS-FLI1 expression: high (no doxycycline) 0.0209 | 25 µM, library screen: screen2, EWS-FLI1 expression: low (doxycycline-induced shRNA knockdown) 0.0999

CSCCC(NC=O)C(=O)NC(C)C(=O)O (centres undefined)
inactive: [1] 0.11 | [2] 0.0779 | [3] 0.177 | [4] 0.154

O=C1c2ccc(O)c(O)c2C(=O)c2c(O)ccc(O)c21
inactive: [1] 0.0226 | [2] 0.0878 | [3] 0.117 | [4] -0.00838

O=C1c2c(O)ccc(O)c2C(=O)c2c(NCCNCCO)ccc(NCCNCCO)c21
active: [9] -0.962 | [10] -0.246 | [1] -1.93 | [2] -0.576 | [5] -2.25 | [6] -0.221 | [11] -1.25 | [12] -0.351 | [13] -1.51 | [14] -0.325 | [3] -4.22 | [4] -3.67 | [7] -2.87 | [8] -0.985 | [15] -2.02 | [16] -0.758 | [17] -3.96 | [18] -3.09 | [19] -4.26 | [20] -4.25

O=C1c2cccc(O)c2C(=O)c2c(O)cccc21
inactive: [1] 0.127 | [2] 0.109 | [3] 0.149 | [4] 0.271

NC(N)=NCCC[C@H](N[C@H](CCC(=O)O)C(=O)O)C(=O)O
inactive: [1] 0.0848 | [2] 0.0238 | [3] 0.123 | [4] 0.0291

C/C(=C\C(=O)Nc1ccccc1C(=O)O)c1ccc2ccccc2c1
inactive: [9] 0.0459 | [10] 0.0279 | [11] -0.00745 | [12] -0.00325 | [13] -0.0219 | [14] 0.0436 | [15] 0.00499 | [16] -1.3e-05 | [17] -0.0171 | [18] 0.0177 | [19] 0.0665 | [20] 0.0416

O=P(O)(O)C(O)c1ccc2ccccc2c1 (centres undefined)
inactive: [21] 0.0997 | [22] 0.0649 | [1] 0.143 | [2] -0.0248 | [3] 0.0554 | [4] 0.0311 | [23] 0.0292 | [24] 0.0551

C=CC(=O)c1ccc2ccccc2c1
inactive: [22] 0.0903 | [2] 0.00371 | [4] 0.198 | [24] -0.0301
0.286: [1]
0.279: [21]
active: [3] -0.264 | [23] -0.287

NC(=O)c1cc[n+](CC2=C(C(=O)O)N3C(=O)[C@@H](NC(=O)C(c4ccccc4)S(=O)(=O)O)[C@H]3SC2)cc1 (some centres undefined)
inactive: [1] -0.0396 | [2] 0.081 | [3] -0.00797 | [4] 0.0119

CN1CCN(c2nc3ccccn3c(=O)c2/C=C2\SC(=S)N(C)C2=O)CC1
inactive: [1] 0.017 | [2] -0.00298 | [3] 0.0372 | [4] -0.00837

COc1cc(O)c2c(=O)cc(-c3ccc(OC)c(O)c3)oc2c1
inactive: [1] 0.0474 | [2] 0.00819 | [3] 0.132 | [4] 0.0369

COc1ccc(-c2cc(=O)c3c(O)cc(O[C@@H]4O[C@H](CO[C@@H]5O[C@@H](C)[C@H](O)[C@@H](O)[C@H]5O)[C@@H](O)[C@H](O)[C@H]4O)cc3o2)cc1
inactive: [1] 0.0703 | [2] 0.0696 | [3] 0.0879 | [4] 0.0994

COc1ccc(-c2cc(=O)c3c(O)c(OC)c(OC4OC(COC5OC(C)C(O)C(O)C5O)C(O)C(O)C4O)cc3o2)cc1 (centres undefined)
inactive: [1] 0.0877 | [2] 0.0838 | [3] 0.171 | [4] 0.116

COc1ccc(-c2cc(=O)c3c(O)cc(O[C@@H]4O[C@H](CO[C@@H]5O[C@@H](C)[C@H](O)[C@@H](O)[C@H]5O)[C@@H](O)[C@H](O)[C@H]4O)cc3o2)cc1O
inactive: [2] 0.0382 | [4] 0.0709
active: [1] -0.0892 | [3] -0.0968

COc1ccc(-c2cc(=O)c3c(O)cc(O)cc3o2)cc1O
inactive: [1] -0.0193 | [2] -0.536 | [3] -0.0793 | [4] 0.0681

COc1ccc(-c2cc(=O)c3c(O)c(OC)c(OC)cc3o2)cc1O
inactive: [1] -0.076 | [2] -0.0378 | [4] -0.145
active: [3] -0.654
